# Compound activity as filed in PubChem.
# A selection: hits, their analogues and other compounds. The true share with any hit is near 3.9%.
# WT yeast gro inh – growth inhibition of WT strain, primary screen, mitochondrial fusion inhibitor project, WT and mutant strains, chemical genetic. 190,000 compounds, 2.1% hits. AID 1362, 2008. inhibition, % at 10 µM. mitochondrial fusion phenotypic screen; in the data active = inhibition above about 58%; tested in S. cerevisiae
# Rtt109 Vps75 – inhibitors of C. albicans Rtt109/Vps75 HAT, primary screen, biochemical, ThioGlo CoA-SH fluorescence, plate reader. Histone acetyltransferase RTT109 (Candida albicans (strain SC5314 / ATCC MYA-2876)), …. purified Rtt109/Vps75, 4 h. inhibition, % at 34.9 µM. 330,000 compounds, 0.16% hits. AID 540336, 2011;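 active = inhibition of at least 50% in every replicate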
# TPT1 inh – Candida albicans TPT1 enzyme inhibitors, primary screen, biochemical, fluorescence polarization; tRNA 2'-phosphotransferase TPT1 (Candida albicans SC5314); AID 1962, 2009; recombinant caTPT1, FP RNA substrate dephosphorylation; inhibition, % at 5 µM; 300,000 compounds, 0.81% hits;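 active = inhibition above the mean of all tested compounds plus 3 SD, set per screening campaign, cut at about 24% in these data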;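 note: plate controls were DMSO alone for no effect and ferristatin control at 100 nM for full effect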
# PHOSPHO1 block – PubChem AID 1565 | 290,000 compounds, 1.1% hits | recombinant PHOSPHO1, absorbance phosphatase assay | inhibition, % at 13.3 µM | Phosphoethanolamine/phosphocholine phosphatase (Homo sapiens), Q8TCT1; in the data active = inhibition above about 60%
# Target sequence (Q8TCT1 whole entry, looked up): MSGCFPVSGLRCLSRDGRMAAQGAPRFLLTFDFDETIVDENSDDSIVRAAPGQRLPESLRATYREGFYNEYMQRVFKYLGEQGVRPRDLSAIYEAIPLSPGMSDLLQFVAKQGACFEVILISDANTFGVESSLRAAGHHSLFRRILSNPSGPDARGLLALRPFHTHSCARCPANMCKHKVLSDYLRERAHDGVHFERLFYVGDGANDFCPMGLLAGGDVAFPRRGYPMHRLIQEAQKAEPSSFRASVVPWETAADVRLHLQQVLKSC
# SKKanGAS inh – S. pyogenes SKKanGAS growth inhibitors in kanamycin, primary screen, streptokinase expression inhibitor project, SKKanGAS strain, BacTiter-Glo luminescence; 6 h; inhibition, % at 7.5 µM; 300,000 compounds, 1.3% hits; AID 1662, 2009;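 active = mean replicate score, as percent of positive control median, at least 50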;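 note: strain carries kanamycin resistance gene driven by streptokinase promoter and grows in 40 µg/ml kanamycin; loss of luminescence reflects streptokinase promoter inhibition or plain growth inhibition; 0% = median of DMSO wells and 100% = positive control at its reference dose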
# Platelet DG rel – inhibitors of platelet dense granule secretion, primary screen, cell-based, MLPCN, human platelets; 300,000 compounds, 0.22% hits; human platelet-rich plasma, SFLLRN dense granule ATP release, luminescence; inhibition, %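 (compounds screened at 7.5 µM in platelet-rich plasma)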;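 active = mean replicate score, as percent of positive control, at or above 50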
# TPT1 inh confirm – Candida albicans TPT1 inhibitors, confirmation, biochemical, fluorescence polarization, triplicate; shares compounds with TPT1 inh; recombinant caTPT1, RNase T1 coupled; inhibition, % at 5 µM; 2,400 compounds, 74% hits;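 active = inhibition above the primary screen limit, the mean inhibition of all tested compounds plus 3 SD, cut at about 25% in these data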
# RNase T1 inh – RNase T1 inhibitors, counter-screen for TPT1 inhibitor project, biochemical, fluorescence polarization | shares compounds with TPT1 inh | RNase T1 cleavage, 1536-well | inhibition, % at 5 µM | 2,400 compounds, 83% hits | AID 2153, 2009;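 active = inhibition above the solvent-only control well mean plus 3 SD, limit set per screening run, cut at about 23% in these data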;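 note: plate controls were DMSO wells with enzyme for no effect and wells without RNase T1 for full effect; inhibitors block cleavage so intact labeled substrate keeps polarization high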
# Target sequence (P00651 whole entry, looked up): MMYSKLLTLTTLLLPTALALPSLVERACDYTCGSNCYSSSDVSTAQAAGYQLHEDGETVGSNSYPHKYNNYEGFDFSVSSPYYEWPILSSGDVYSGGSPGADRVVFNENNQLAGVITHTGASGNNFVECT
# The depositor's hits bear a star; x = no result given.
SMILES,WT yeast gro inh,Rtt109 Vps75,TPT1 inh,PHOSPHO1 block,SKKanGAS inh,Platelet DG rel,TPT1 inh confirm,RNase T1 inh
c1ccc2c(c1)Cc1ccccc1O2,x,1,-1,x,x,x,x,x
COc1ccc(/C=C/c2cc[n+](C(=O)Cc3ccccc3)cc2)cc1,5,23,26*,36,x,x,7,8
CCN(c1ccccc1)S(=O)(=O)c1cc(C(=O)OC2CCOC2=O)ccc1C (centres undefined),x,-4,x,x,x,x,x,x
Cc1nnc(SCC(=O)N(C)c2c(N)n(Cc3ccccc3)c(=O)[nH]c2=O)n1Cc1ccccc1,2,4,0,20,-3,4,x,x
COc1ccc(S(=O)(=O)N2CCCCC2)cc1NC(=O)C1CC1C (centres undefined),x,5,x,x,x,x,x,x
COc1cc(/C=N/N2C(=O)CSC2=S)ccc1O,6,25,28*,53,5,3,28*,40*
C/C(=N\Nc1ccc([N+](=O)[O-])cc1)c1ccc2c(c1)OCO2,15,11,57*,53,1,3,53*,65*
NC(=O)c1cc(-c2ccccc2)nc(N2CCOCC2)n1,-1,2,-2,10,-7,12,x,x
NC(=O)CC(NC(=O)Cc1ccc(Br)cc1)c1ccc(NC2CCN(Cc3ccccc3)CC2)c([N+](=O)[O-])c1 (centres undefined),x,0,1,-7,-1,4,x,x
CN(C)c1ccc(-c2nnc(-c3ccccc3F)o2)cc1,x,-6,-4,8,0,0,x,x
CC(=O)Nc1ccc(S(=O)(=O)N2CCN(c3cc4c(cc3[N+](=O)[O-])n(C)c(=O)n4C)CC2)cc1,-15,9,-2,10,0,-3,x,x
O=C1CSc2ccc(S(=O)(=O)N3CCN(c4ccccc4F)CC3)cc2N1,x,21,28*,28,-12,-6,3,10
COc1ccccc1N1CCN(C(=O)c2cccc(S(=O)(=O)NCc3cccnc3)c2)CC1,x,-3,x,x,x,x,x,x
CCCC(=O)Nc1ccc(C(=O)COC(=O)c2cc(C)oc2C)cc1,x,-5,x,x,x,x,x,x
C/C(=N\Nc1nc(-c2cc(C)ccc2C)cs1)c1cc2c(ccc3ccccc32)oc1=O,-6,-18,28*,-29,16,-2,33*,45*
COc1ccc(CNC(=O)/C=C/c2cc([N+](=O)[O-])ccc2OC(F)F)cc1OC,0,2,37*,9,-2,6,7,8
N#C/C(=C/c1ccc(-c2ccccc2)o1)c1nc(-c2cccs2)cs1,3,-2,131*,-15,x,x,124*,114*
Cc1cc(N2C(=O)C(O)=C(C(=O)c3cc4ccccc4o3)C2c2cccs2)no1 (centres undefined),x,2,41*,2,13,-15,30*,39*
O=C1N/C(=N\S(=O)(=O)c2ccccc2)S/C1=C\c1cc([N+](=O)[O-])ccc1O,x,11,76*,28,5,-4,78*,83*
O=C(COC(=O)c1cc(S(=O)(=O)N2CCOCC2)ccc1F)NCCc1ccc(F)cc1,x,-6,x,x,x,x,x,x
CCc1ccc(S(=O)(=O)NC2CC(C)(C)NC(C)(C)C2)cc1,x,6,-1,19,-1,11,x,x
Cc1ccc2c(c1)C1(C(=O)N2C)N2CC3(C)CN1CC(C)(C2)C3=O (centres undefined),12,11,64*,-18,1,-1,-1,0
CCN(CC)C1=CC2=CC(=C(C#N)C#N)CCC2CC1 (centres undefined),22,-1,32*,0,x,-1,22,37*
O=C1NC(=Nc2ccccc2Cl)S/C1=C\c1cccc([N+](=O)[O-])c1O,x,0,28*,x,28,3,42*,55*
CC(C)C(=O)Nc1sc2c(c1C(N)=O)CCN(Cc1ccccc1)C2,x,-6,0,15,-1,4,x,x
